Our source for the Percent Effect values is ChEMBL document CHEMBL3988442, “University of Dundee, Small-Polar-MMV Screening Library” (2021).

For some assays here: Measured potencies and affinities stand elsewhere.

Parameters in all cases: scale not given: direction of the effect not stated beside the values
Assay [1] deals with Protein translocase subunit SecA (Escherichia coli (strain K12)) (UniProt P10408). The experiment in a line: Assay to Identify E. coli SecA ATPase Inhibitors. It is filed as functional. The note with it: 30 µM.
Sequence of Protein translocase subunit SecA (Escherichia coli (strain K12)) (P10408 whole entry): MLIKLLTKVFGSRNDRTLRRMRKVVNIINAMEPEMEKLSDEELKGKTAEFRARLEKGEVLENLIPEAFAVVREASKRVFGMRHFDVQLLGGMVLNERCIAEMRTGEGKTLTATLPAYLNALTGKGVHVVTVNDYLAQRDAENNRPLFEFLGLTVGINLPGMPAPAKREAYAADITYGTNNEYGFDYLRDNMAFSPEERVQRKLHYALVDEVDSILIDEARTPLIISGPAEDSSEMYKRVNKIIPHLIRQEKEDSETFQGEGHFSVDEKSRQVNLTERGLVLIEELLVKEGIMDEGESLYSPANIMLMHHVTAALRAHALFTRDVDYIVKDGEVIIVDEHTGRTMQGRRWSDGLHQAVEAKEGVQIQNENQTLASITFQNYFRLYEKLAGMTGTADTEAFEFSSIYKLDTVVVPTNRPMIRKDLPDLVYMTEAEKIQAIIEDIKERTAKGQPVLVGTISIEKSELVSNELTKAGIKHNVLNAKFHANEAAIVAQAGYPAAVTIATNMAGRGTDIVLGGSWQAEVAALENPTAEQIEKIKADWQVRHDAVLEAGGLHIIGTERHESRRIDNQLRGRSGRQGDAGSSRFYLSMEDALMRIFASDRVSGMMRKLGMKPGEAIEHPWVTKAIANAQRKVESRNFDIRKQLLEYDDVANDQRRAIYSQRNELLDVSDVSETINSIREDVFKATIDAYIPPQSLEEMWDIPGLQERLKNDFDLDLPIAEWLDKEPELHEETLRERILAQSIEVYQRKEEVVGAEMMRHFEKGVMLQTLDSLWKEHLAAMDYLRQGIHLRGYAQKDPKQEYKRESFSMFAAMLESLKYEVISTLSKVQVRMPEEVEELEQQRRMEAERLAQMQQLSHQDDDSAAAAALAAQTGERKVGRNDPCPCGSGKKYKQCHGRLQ
Assay [2] has as its target T1, Ubiquitin-activating enzyme e1, putative (Leishmania donovani (strain BPK282A1)) (UniProt E9BSI1).
T1 sequence (whole entry): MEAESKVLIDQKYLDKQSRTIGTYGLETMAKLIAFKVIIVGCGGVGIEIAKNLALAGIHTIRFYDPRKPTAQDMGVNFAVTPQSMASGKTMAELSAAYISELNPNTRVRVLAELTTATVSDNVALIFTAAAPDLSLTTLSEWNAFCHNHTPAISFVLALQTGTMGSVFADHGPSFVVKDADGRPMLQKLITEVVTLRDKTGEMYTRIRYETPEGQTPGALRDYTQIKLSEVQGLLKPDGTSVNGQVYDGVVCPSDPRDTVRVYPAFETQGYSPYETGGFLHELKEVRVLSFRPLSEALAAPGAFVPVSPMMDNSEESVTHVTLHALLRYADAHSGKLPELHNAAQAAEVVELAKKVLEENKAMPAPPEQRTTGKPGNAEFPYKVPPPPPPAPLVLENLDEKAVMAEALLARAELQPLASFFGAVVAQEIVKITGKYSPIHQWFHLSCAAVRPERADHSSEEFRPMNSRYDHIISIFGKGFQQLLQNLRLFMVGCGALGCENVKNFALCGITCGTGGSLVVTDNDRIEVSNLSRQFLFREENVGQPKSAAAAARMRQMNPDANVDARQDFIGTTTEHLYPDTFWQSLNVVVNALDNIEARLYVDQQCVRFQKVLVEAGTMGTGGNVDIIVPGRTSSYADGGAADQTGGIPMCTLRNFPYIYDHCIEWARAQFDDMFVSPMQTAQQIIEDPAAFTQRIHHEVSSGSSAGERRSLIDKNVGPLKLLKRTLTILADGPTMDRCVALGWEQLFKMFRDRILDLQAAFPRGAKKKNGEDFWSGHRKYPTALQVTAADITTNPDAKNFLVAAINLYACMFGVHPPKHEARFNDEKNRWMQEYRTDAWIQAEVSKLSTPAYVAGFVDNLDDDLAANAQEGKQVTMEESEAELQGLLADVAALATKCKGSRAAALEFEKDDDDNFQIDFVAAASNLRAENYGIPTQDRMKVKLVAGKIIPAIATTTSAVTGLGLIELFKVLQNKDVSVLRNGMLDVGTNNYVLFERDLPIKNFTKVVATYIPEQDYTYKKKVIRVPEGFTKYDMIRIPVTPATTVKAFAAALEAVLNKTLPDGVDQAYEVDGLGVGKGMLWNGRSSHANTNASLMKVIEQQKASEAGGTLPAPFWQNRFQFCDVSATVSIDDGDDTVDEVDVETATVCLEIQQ
Description: Leishmania donovani Ubiquitin Activating Enzyme (LdE1). It is filed as functional. The note with it: 30 µM.

Assay [3] deals with AMP-activated protein kinase, AMPK (Homo sapiens) (UniProt P54646+O43741+P54619+Q9UGJ0+Q9Y478+Q13131+Q9UGI9). Description: AMP-dependent Kinase enzyme assay. An in vitro enzyme assay that detects ADP turnover that is directly proportional to AMPK activity. This uses naive AMPK that is activated during the assay with MK-8722. The format is functional. As to conditions: 30 µM.

The target in assay [4] is Sialic acid-binding Ig-like lectin 9 (Homo sapiens) (UniProt Q9Y336). Description: Hs-Siglec9 ALPHAscreen SOP 20170721. As to conditions: 10 µM. On the technique in general: Alpha assays give light when donor and acceptor beads are brought close together.
Sequence of Sialic acid-binding Ig-like lectin 9 (Homo sapiens) (Q9Y336 whole entry): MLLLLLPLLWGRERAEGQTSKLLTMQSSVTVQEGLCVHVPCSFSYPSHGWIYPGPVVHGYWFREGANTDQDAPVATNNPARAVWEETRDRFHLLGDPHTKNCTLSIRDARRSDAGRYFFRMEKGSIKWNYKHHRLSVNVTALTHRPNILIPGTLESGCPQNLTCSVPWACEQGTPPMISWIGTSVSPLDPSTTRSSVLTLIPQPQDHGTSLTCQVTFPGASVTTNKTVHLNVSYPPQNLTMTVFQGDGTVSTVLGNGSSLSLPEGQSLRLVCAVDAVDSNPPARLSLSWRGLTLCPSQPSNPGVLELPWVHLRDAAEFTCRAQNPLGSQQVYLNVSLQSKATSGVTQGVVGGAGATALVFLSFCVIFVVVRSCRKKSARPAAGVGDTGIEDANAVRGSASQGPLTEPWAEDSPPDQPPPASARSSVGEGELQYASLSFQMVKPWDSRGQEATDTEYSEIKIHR
Another assay deals with Trypanosoma cruzi. The experiment in a line: Trypanosoma cruzi phosphomannomutase and mannose-1-phosphate guanylyltransferase assay. As to conditions: 10 µM. The format is functional.
For assay [5], the target named is T2, Arginase-2, mitochondrial (Homo sapiens) (UniProt P78540).
T2 sequence (whole entry): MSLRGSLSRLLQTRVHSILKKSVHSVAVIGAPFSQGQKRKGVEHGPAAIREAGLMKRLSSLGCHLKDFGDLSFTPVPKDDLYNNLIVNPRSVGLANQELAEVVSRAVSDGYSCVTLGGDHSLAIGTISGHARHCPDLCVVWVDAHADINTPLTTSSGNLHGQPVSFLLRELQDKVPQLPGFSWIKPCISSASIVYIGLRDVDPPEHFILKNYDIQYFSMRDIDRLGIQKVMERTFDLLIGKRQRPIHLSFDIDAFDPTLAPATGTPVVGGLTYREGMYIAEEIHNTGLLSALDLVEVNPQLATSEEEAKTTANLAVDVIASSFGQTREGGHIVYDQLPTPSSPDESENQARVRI
Description: in vitro enzyme assay to detect the production of urea directly proportional to the activity of Arginase II. Further: in the data most compounds retested in dose-response had high values. The format is functional. The note with it: 33.3 µM.

Assay [6] addresses T3, Proteasome subunit beta (Trypanosoma cruzi) (UniProt O96673).
T3 sequence (whole entry): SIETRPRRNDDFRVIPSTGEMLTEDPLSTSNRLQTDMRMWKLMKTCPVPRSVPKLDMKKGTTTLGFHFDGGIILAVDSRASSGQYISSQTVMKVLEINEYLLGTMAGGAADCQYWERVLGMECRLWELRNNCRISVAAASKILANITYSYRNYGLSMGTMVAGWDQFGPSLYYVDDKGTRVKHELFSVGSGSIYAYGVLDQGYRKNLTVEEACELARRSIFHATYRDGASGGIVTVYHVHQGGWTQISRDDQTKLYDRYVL
Description: Trypanosoma cruzi proteasome chymotrypsin-like activity (TcProtChymo) assay. Further: in the data most compounds retested in dose-response had high values. It is filed as functional. The note with it: 9.37 µM.

The species named for the next assay is Homo sapiens. The experiment in a line: To identify inhibition of the IFN signalling (Jak-Stat) pathway via expression of an eGFP reporter gene under the control of an IFN-stimulated response element (ISRE) containing MxA promoter. It is filed as functional. The note with it: 30 µM.
For assay [7], the target named is T4, Tyrosyl-tRNA synthetase, putative (Trypanosoma cruzi (strain CL Brener)) (UniProt Q4DSP6).
T4 sequence (whole entry): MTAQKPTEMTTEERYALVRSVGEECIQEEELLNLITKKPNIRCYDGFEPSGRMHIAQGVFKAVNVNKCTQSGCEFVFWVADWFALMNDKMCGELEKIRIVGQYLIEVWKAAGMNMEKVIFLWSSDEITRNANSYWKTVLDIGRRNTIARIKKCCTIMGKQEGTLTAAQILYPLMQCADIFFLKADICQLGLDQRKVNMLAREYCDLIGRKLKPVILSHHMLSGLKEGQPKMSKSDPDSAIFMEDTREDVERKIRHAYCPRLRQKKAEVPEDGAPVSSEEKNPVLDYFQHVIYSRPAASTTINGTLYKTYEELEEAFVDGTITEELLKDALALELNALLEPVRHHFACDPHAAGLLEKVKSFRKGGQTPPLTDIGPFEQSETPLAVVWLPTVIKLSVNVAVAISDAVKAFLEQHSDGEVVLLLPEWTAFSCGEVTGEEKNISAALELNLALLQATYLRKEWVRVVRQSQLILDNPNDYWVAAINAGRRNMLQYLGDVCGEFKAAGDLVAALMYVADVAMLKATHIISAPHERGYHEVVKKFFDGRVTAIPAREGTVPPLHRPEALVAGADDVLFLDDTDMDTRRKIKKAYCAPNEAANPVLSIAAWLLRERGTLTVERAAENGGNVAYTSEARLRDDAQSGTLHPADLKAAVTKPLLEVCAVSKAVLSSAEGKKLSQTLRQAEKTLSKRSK
The experiment in a line: Trypanosoma cruzi tyrosyl tRNA synthetase (TcYRS) _High Tyrosine SOP. Further: in the data most compounds retested in dose-response had high values. It is filed as functional. The note with it: 30 µM.

The target of assay [8] is T4, Tyrosyl-tRNA synthetase, putative (Trypanosoma cruzi (strain CL Brener)). The experiment in a line: Trypanosoma cruzi tyrosyl tRNA synthetase (TcYRS) SOP. The format is functional. The note with it: 30 µM.
Assay [9] addresses Chromo domain-containing protein 1 (Saccharomyces cerevisiae (strain ATCC 204508 / S288c) (Baker's yeast)) (UniProt P32657). The experiment in a line: ScCHD-1 Enzyme Inhibition Assay. Further: in the data most compounds retested in dose-response had high values. It is filed as functional. As to conditions: 30 µM.

Sequence of Chromo domain-containing protein 1 (Saccharomyces cerevisiae (strain ATCC 204508 / S288c) (Baker's yeast)) (P32657 whole entry, the tested form may be a part): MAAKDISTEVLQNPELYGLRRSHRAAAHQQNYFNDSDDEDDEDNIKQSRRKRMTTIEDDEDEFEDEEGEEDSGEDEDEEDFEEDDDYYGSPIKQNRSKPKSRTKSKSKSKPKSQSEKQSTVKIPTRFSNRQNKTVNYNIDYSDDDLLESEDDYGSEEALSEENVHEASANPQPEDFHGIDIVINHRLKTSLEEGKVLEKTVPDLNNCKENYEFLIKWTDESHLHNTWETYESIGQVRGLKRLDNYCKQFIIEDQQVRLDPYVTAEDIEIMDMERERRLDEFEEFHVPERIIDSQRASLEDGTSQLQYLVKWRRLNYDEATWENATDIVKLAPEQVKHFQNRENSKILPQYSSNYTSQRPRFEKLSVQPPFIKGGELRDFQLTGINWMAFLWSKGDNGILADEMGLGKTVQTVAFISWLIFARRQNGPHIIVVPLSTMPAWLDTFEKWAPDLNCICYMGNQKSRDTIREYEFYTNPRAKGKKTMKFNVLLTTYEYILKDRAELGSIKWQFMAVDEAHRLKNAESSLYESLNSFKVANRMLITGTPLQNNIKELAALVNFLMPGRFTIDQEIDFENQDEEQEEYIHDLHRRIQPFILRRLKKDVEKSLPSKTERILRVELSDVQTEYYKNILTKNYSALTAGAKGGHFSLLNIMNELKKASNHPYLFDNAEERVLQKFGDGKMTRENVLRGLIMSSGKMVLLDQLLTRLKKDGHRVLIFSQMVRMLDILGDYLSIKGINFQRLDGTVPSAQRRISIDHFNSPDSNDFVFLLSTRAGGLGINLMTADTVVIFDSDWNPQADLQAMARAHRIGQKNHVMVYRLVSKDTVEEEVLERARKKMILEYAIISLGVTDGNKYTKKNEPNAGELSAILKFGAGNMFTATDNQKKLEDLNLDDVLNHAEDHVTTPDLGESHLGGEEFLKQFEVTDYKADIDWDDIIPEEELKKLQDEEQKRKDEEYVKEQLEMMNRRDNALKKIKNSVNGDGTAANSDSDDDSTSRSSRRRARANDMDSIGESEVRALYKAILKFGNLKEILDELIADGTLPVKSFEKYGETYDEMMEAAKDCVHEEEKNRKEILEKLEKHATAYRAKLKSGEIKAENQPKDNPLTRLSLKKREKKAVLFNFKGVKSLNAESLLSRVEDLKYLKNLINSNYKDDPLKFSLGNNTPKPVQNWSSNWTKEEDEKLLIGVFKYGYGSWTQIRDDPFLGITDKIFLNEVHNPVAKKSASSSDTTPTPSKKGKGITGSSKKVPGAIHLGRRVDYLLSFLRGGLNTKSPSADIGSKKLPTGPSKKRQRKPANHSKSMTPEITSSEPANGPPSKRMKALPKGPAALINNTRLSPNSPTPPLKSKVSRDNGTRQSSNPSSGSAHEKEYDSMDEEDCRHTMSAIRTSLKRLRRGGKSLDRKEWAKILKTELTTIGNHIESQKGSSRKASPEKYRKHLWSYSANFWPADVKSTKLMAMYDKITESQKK

Consider `CC(=O)N1CCC2(CCCN(C(=O)c3ccccc3)C2)C1` (stereo not given), for which the Percent Effect in [1] is -2.42%; in assay [2] it was 0%; in [3] it was 11%; in assay [4], -1.1%; in the assay with Trypanosoma cruzi, -1.57%; in assay [5] it was 3.03%. Also, the Percent Effect was 1.85% in assay [6]; -0.0486% in the assay filed under Homo sapiens; 2.13% in assay [7]; 1.28% in [8]; 5.13% in assay [9].
With `O=C(c1ccoc1)N1CC[C@@H]2[C@H]1CCC(=O)N2c1ccccc1`, the Percent Effect in [1] was -4.24%; in [2] it was 10.7%; in assay [3], 10.1%; in [4], -2.97%; in the assay on Trypanosoma cruzi it was -1.97%; in assay [5], -1.63%. The Percent Effect was 5.02% in assay [6]; 10.8% in the assay filed under Homo sapiens; 9.57% in assay [7]; 14.1% in [8]; -0.93% in assay [9].
Take `CN(C)c1ccc(C(=O)NCC2(O)CCOCC2)cc1`: the Percent Effect was -4.98% in [1]; 2.7% in assay [2]; -2.16% in [3]; 3.55% in [4]; 3.48% in the assay with Trypanosoma cruzi; 3.33% in [5]. In addition, the Percent Effect in assay [6] is 13.1%; in the assay listed under Homo sapiens it was -3.96%; in assay [7], 5.82%; in [8], 12.2%; in [9], -5.31%.
Take `COCC1CN(S(C)(=O)=O)Cc2ncn(CC3CC3)c21` (stereo not given): the Percent Effect in [1] is -4.92%; in assay [2] it was 13.5%; in [3], -0.0233%; in [4], -3.08%; in the assay with Trypanosoma cruzi, -5.38%; in assay [5] it was 0.248%. Moreover, the Percent Effect in assay [6] was 14.2%; in the assay listed under Homo sapiens, 27.2%; in assay [7] it was 4.3%; in assay [8], 8.64%; in assay [9], -3.62%.
As for `CCC(=O)N1CCCC(c2cc(Nc3ncccn3)nc(C)n2)C1` (stereo not given), the Percent Effect in [1] was -3.27%; in [2], 1.35%; in assay [3], 13.2%; in assay [4], -0.199%; with Trypanosoma cruzi it was -1.58%; in [5], -5.8%. Moreover, the Percent Effect was 10.6% in [6]; -1.71% in the assay filed under Homo sapiens; 6.45% in assay [7]; 11.7% in assay [8]; -6.06% in assay [9].
As for `O=c1[nH]c(CCN2CCCC(Cn3cncn3)C2)nc2ccccc12` (stereo not given), the Percent Effect in [1] is -4.26%; in assay [2] it was 13.5%; in assay [3], 0.62%; in assay [4], 16.8%; with Trypanosoma cruzi, 6.78%; in [5], 0.924%. Besides, the Percent Effect is 2.33% in [6]; 14.5% in the assay filed under Homo sapiens; 4.95% in assay [7]; 11% in assay [8]; -3.63% in [9].
On to `Cc1ccc(NC(=O)c2cc(S(=O)(=O)N3CCCCC3)c[nH]2)cc1F`, for which the Percent Effect was -2.47% in [1]; 5.2% in [2]; 59.4% in assay [3]; -11.2% in [4]; -5.03% with Trypanosoma cruzi; 5.81% in [5]. The Percent Effect was 6.61% in assay [6]; 4.38% in the assay listed under Homo sapiens; 5.29% in [7]; -21.8% in assay [8]; -9.19% in assay [9].
For `Cc1ncsc1C(=O)NC1CCN(CC(=O)N(C)c2ccccc2)CC1`, the Percent Effect in assay [1] is -6.03%; in assay [2], 18.4%; in [3], -4.03%; in [4], 6.55%; with Trypanosoma cruzi, -0.654%; in assay [5] it was -0.719%. Further, the Percent Effect in assay [6] came to 3.3%; in the assay listed under Homo sapiens, 1.23%; in [7], 10.3%; in assay [8], 18.5%; in assay [9] it was 2.33%.
With `Cn1ccc(NC(=O)Cc2cccc(F)c2)n1`, the Percent Effect in assay [1] is -2.82%; in assay [2], 5.41%; in assay [3], 2.46%; in assay [4], -6.52%; with Trypanosoma cruzi, 3.71%; in assay [5] it was -3.33%. Moreover, the Percent Effect came out at 12.3% in [6]; 15% in the assay listed under Homo sapiens; 12.9% in assay [7]; 13.4% in assay [8]; 113% in assay [9].
With `COc1cnc(C2(O)CCN(C(=O)c3cccnc3)CC2)c(OC)n1`, the Percent Effect in assay [1] was -4.3%; in assay [2], 4.05%; in assay [3], 11.7%; in assay [4], 7.31%; in the assay on Trypanosoma cruzi, -1.78%; in assay [5], -0.696%. Moreover, the Percent Effect in [6] was -0.156%; in the assay listed under Homo sapiens, -1.41%; in assay [7] it was 5.38%; in assay [8], 6.49%; in assay [9] it was -4.19%.
